Results as given in PubChem BioAssay AID2013 (Sanford-Burnham Center for Chemical Genomics, 2009).
The campaign covered roughly 290,000 compounds. About 370 (0.13%) were called active.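 How the source made its calls: active means spots per cell inhibited over 60%, with over 100 cells counted and total cytoplasm intensity under 500,000; inconclusive means wells with under 100 cells, flagged as likely toxic; inactive means the rest.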 What follows is part of a selection rich in actives, with near analogues and random picks from the rest. Measured potencies and affinities stand elsewhere.

Biological target: G-protein coupled receptor 55 (Homo sapiens) (UniProt Q9Y2T6)
Sequence (Q9Y2T6 whole entry, looked up): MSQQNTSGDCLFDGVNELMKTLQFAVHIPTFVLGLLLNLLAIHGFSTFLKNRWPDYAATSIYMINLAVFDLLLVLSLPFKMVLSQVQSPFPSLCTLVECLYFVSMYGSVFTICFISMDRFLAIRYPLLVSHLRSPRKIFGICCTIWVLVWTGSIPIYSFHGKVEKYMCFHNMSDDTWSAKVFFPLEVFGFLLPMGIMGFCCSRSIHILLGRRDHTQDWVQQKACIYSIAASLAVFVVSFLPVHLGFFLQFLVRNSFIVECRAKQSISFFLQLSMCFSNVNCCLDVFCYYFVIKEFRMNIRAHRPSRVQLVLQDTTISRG
Assay: GPR55 antagonists blocking LPI-driven arrestin recruitment, primary screen, imaging, U2OS, beta-arrestin-GFP, LPI agonist (AID 2013);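 further: U2OS cells stably carrying GPR55 and arrestin-GFP stimulated by 5 µM LPI near EC80; imaged beta-arrestin-GFP aggregate spots per cell after agonist stimulation; plate controls were LPI-stimulated DMSO wells for no effect and DMSO wells without LPI for full effect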
Conditions: U2OS GPR55 beta-arrestin-GFP translocation imaging, LPI antagonism; at 10 µM; active compounds read high

inhibition, inactive:
CCOC(=O)c1sc(NC(=O)CSc2ncn(-c3ccccc3)n2)nc1C 14.4%
COc1ccc(/C=C/C(=O)NCc2ccccn2)cc1OC -3%
O=C(Nc1nnc(-c2ccccc2)o1)c1cc(Cl)sc1Cl -2.3%
C/C(=N\Nc1nc2ccccc2s1)c1ccc2c(c1)OCO2 11.7%
CCN(CC)S(=O)(=O)c1ccc(NCC2COc3ccccc3O2)c([N+](=O)[O-])c1 (stereo unspecified) 8.6%
CCOC(=O)c1c(NC(=O)c2ccc(Cl)s2)sc(C)c1C 1.6%
CCOc1ccc(CN2CCNC(=O)C2CC(=O)NCc2csc(C)n2)cc1 (stereo unspecified) -5.2%
Cc1cc(C)c(C(=O)CN2C(=O)NC3(CCC(C)CC3)C2=O)cc1C (stereo unspecified) 0.1%
CC1=Nc2cc(C(=O)NCCCOC(C)C)ccc2Sc2ccc(C)cc21 19.1%
CCCCCn1c(C(Cc2ccccc2)NC(=O)COC)nc2ccccc21 (stereo unspecified) 25.9%
O=C(O)CNS(=O)(=O)c1ccc2c(c1)C(=O)c1cc(S(=O)(=O)NCC(=O)O)ccc1-2 -7.8%
COC(=O)c1c(NC(NC(=O)CC(C)C)C(Cl)(Cl)Cl)sc2c1CCC2 (stereo unspecified) 60%
Cn1nnc2c(N3CCCCC3)nccc21 14.8%
CCOc1ccc(NC(=O)CN(C)S(=O)(=O)c2ccc3c(c2)CCC(=O)N3)cc1 -0.4%
Cc1ccc(-c2noc(CCC(=O)N(C)c3ccccc3C)n2)cc1 -2.6%
CCOC(=O)c1nc(Nc2ccccc2)c2ccccc2n1 -3.5%
COc1ccc(-c2csc(-n3ncc(C(=O)O)c3C(F)(F)F)n2)cc1 0.6%
COc1ccc(NC(=O)Cc2c(Cl)cccc2Cl)cn1 9%
O=S1(=O)CCC(NC(=S)SCc2ccccc2Br)C1 (stereo unspecified) 8.1%
O=C(Nc1ccc(F)cc1)NC1(C(=O)NCc2ccco2)CCCCC1 5.6%
COC(=O)c1sc(NC(=O)c2c(F)cccc2F)c(C#N)c1C -4.7%
O=C1C(Cc2ccc(Br)cc2)SC(=Nc2ccccc2)N1c1ccccc1 (stereo unspecified) 7.8%
O=C(COc1ccc(Br)cc1)NC(=S)Nc1ccccc1N1CCOCC1 0.7%
COC(=O)[C@H](Cc1ccccc1)NC(=O)N1CCCCC1C (stereo partly specified) 11.9%
COc1ccccc1Nc1nc(N)nc(-c2cc3ccccc3o2)n1 8.7%
C=C(C)CSc1nc2ncc(Cl)cc2[nH]1 17.6%
